In the library only some 6.9% were active in any assay of this set; here they are far more common.
MCF10A rerep: inducers of DNA re-replication in MCF 10A breast cells; MCF 10A DNA re-replication, Hoechst nuclear intensity, 48 h; Potency, µM (doses to about 46.1 µM), inactives show at the highest dose activity, positive = re-replication, most hits filed as activators; 350,000 tested, 2.9% active; AID 624296; note: potency is the fitted concentration of half-maximal effect; % of control where 0% means no effect; nearly all actives have a fitted effect of over 50% in size
ASM inhibitor: inhibitors of human secretory acid sphingomyelinase | P17405 | placental ASM, HMU-PC fluorogenic substrate, 60 min | Potency, µM (series often up to 57.5 µM), for inactives: at the top dose activity change, negative = inhibition, hits mostly inhibitors | 340,000 tested, 0.006% active | AID 504937; note: potency is the fitted concentration of half-maximal effect
Target sequence (P17405 47-631 limits assumed): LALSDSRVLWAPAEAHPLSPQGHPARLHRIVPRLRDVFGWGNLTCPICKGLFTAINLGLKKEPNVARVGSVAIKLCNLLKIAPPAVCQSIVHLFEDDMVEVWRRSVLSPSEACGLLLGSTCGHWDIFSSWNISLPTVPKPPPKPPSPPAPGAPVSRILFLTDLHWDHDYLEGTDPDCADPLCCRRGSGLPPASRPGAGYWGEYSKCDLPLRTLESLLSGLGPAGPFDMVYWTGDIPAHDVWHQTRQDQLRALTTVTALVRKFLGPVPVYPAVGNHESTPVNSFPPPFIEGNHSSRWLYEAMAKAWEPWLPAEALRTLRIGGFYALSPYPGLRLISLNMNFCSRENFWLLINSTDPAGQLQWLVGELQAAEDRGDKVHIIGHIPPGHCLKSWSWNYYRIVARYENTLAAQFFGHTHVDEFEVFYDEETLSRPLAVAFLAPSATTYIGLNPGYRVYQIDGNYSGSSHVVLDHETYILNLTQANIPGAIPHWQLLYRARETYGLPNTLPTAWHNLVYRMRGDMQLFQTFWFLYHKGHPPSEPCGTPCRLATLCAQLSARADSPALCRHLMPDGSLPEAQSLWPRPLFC
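Steps: dispense placental human ASM, pin compound, wait 10 min at room temperature, add HMU-PC0 substrate at 9 uM final, incubate 60 min at 37 °C, add stop solution raising pH to 10, read fluorescence.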
Giardia kill: Giardia lamblia killing; Giardia lamblia trophozoite viability; activity change, % at 7.66 µM, hits read low; 340,000 tested, 0.15% active; AID 540267; in the data active = activity change below about -80%; inconclusive = between about -30% and that limit;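 note: parasites exposed to compound for two days anaerobically before the ATP read; % is set by controls: 0 for no effect and ±100 for the full control effect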
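Viability, read as ATP luminescence: trophozoites at 100 cells/well, compound added, 48 hrs anaerobic at 37 deg C, then 15-30 min room-temperature development before reading.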
SW480 rereplic: induces DNA re-replication in SW480 colon adenocarcinoma cells | 340,000 tested, 1.8% active | Potency, µM (titrated, usually from 46.1 µM), without a hit: at the top dose re-replication activation, usual class: activators | SW480 DNA re-replication, Hoechst DNA content imaging, 48 h; note: potency is the fitted concentration of half-maximal effect; % of control where 0% means no effect; nearly all actives have a fitted effect of over 55% in size
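Image-based DNA-content assay: after two days of treatment, nuclei were labelled with the DNA dye Hoechst and imaged, and hits were compounds raising the count of nuclei showing high fluorescence intensity.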
KB-V1 MDR tox: kills drug-selected multidrug resistant KB-V1 cells; KB-V1 MDR cells viability, CellTiter-Glo, 72 h; Potency, µM (series often up to 46.1 µM), usual class: cytotoxic; 400,000 tested, 3.4% active; AID 1347076; note: potency is the fitted concentration of half-maximal effect; % is set by controls: 0 for no effect and ±100 for the full control effect; nearly all actives have a fitted effect of over 60% in size
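Luminescent ATP read-out (CellTiter-Glo, 10 min) measures survival of drug-selected KB-V1 MDR cells after 72 h, 37 degrees C compound exposure. Medium: phenol-red-free DMEM, 10% FBS. Values from fitted concentration-response curves.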
KB-3-1 cytotox: kills parental KB-3-1 adenocarcinoma cells; KB-3-1 viability, CellTiter-Glo ATP luminescence, 72 h; Potency, µM (titrated, usually from 46.1 µM), usual class: cytotoxic; 400,000 tested, 1.4% active; AID 1347075; note: potency is the fitted concentration of half-maximal effect; % is set by controls: 0 for no effect and ±100 for the full control effect; nearly all actives have a fitted effect of over 60% in size
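Cytotoxicity measured as CellTiter-Glo luminescence after 72 h at 37 C. Compound titrations were pinned onto drug-naive KB-3-1 parental adenocarcinoma cells grown in DMEM with 10% FBS, and normalized data fitted to concentration-response curves.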
An asterisk follows results filed as active; i = inactive; ? = inconclusive; / = no result given; ! = a repeat was not active; [ ] = dose if it differs, or a comment. Unless noted, calls come from the whole dose curve; as a rule, active = well fitted curve in the direction sought with a large enough effect; inconclusive = small, poorly fitted or top-dose-only effect, or another doubt; inactive = no such curve, though single readings can be large; an effect the other way counts as inactive or inconclusive.

SMILES	MCF10A rerep	ASM inhibitor	Giardia kill	SW480 rereplic	KB-V1 MDR tox	KB-3-1 cytotox
C=CCN=c1scc(-c2ccccc2)n1/N=C/c1ccccn1	?	-3%	-13	?	7.3µM*!	1.5µM*!
Cc1cc(C)c2nc(-c3ccccn3)cc(C(=O)NCc3ccc(S(N)(=O)=O)cc3)c2c1	13µM*	-2%	23	-2%	i	i
CN(Cc1ccccc1N1CCCC1)C(=O)c1cc2cc(Cl)ccc2o1	15µM*	-1%	?	-25%	?	?
CC1=C(C(=O)OC2CCCCCCC2)C(c2cc3c(cc2Br)OCO3)CC(=O)N1 (configuration not stated)	5.8µM*	-9%	-1	?	i	?
Cc1cn2c(=O)c(S(=O)(=O)NCc3ccccc3Cl)c(C)nc2s1	/	/	/	/	i	i
CN(CC(=O)Nc1ccc(Cl)cc1)C(=O)CNC(=O)Cc1cccc2ccccc12	?	0%	-4	-5%	?	i
O=C(NNC(=O)C(c1ccccc1)c1ccccc1)c1ccccn1	?	4%	1	4.1µM*	?	?
Cc1sc(NC(=O)c2ccco2)c(C(c2cccnc2)N2CCN(CCO)CC2)c1C (configuration not stated)	26%	0%	-1	-22%	i	i
O=C(Oc1cccc2cccnc12)c1ccc2c(c1)OCCO2	3.3µM*	-4%	?	10µM*	?	i
Cc1ccc(-c2nnc(CSc3nnc(COc4ccccc4)n3-c3ccc(C)cc3)o2)cc1	23µM*	-15%	-1	?	?	i
Cc1cccnc1NC(=O)c1c(O)c2ccccc2n(C)c1=O	?	1%	-3	13%	7.3µM*	i
O=C(COC(=O)c1c2c(nc3ccccc13)/C(=C/c1cccc([N+](=O)[O-])c1)CCC2)NC1CCS(=O)(=O)C1 (configuration not stated)	?	-10%	-11	/	23µM*	?
COc1cc2c(=O)n(CCc3ccccc3)c(=O)n(CC(=O)Nc3ccccc3)c2cc1OC	/	/	/	/	i	i
Oc1cccc2ccc(/C=C/c3ccccc3Cl)nc12	13%	-5%	4	?	i	i
O=C(CNC(=O)c1ccccc1Cl)NCC(c1cccs1)N1CCOCC1 (configuration not stated)	-3%	3%	1	1%	i	i
Cc1ccccc1-n1ncc2c(SCC(=O)NCc3cccs3)ncnc21	13µM*	-3%	14	21µM*	7.3µM*	5.2µM*
Cc1ccc(S(=O)(=O)N2CCCC(C)C2)cc1 (configuration not stated)	7%	2%	-2	-4%	i	i
Cc1ccccc1CN1CCN(CC(=O)NCc2ccc3c(c2)OCO3)C1=O	13%	2%	12	-4%	i	i
C=C1[C@@H](O)CN(Cc2ccc(OC)cc2)S1(=O)=O	/	/	/	/	i	?
CCN(CC)S(=O)(=O)c1cccc(C(=O)N/N=C(\C)c2ccc(O)cc2O)c1	3.7µM*	17%	-3	1.8µM*	?	i
CCCCn1c(=O)[nH]c(=O)c2c1nc(-c1ccc(-c3ccccc3Br)o1)n2CCOC	?	293%	-4	5%	?	i
CCCC/C=C/[C@H](c1ccccc1)[C@H](CO)Cc1cnc2ccccc2c1	/	/	0	/	/	/
COc1ccc(S(=O)(=O)N2CCC(C(=O)NC3CCCCC3)CC2)cc1OC	0%	/	2	?	i	i
COc1ccccc1CNC(=O)CCCCn1c(=O)c2ccccc2n(Cc2ccccc2C)c1=O	/	/	/	/	i	?
CCOC(=O)c1c(NC(=O)c2cc(=O)c3cc(C)ccc3o2)sc2c1CCCC2	/	/	/	/	i	i
SMILES	MCF10A rerep	ASM inhibitor	Giardia kill	SW480 rereplic	KB-V1 MDR tox	KB-3-1 cytotox
Cc1ccc(CN2CCC(c3cc(-c4cccs4)n[nH]3)CC2)cc1	?	0%	10	10%	?	i
CCN(CC)C(=O)C1CCCc2c1[nH]c1ccc(Cl)cc21 (configuration not stated)	-7%	-2%	-8	-8%	i	6.5µM*
Cc1ccc(C(=O)NCC(=O)N(C)Cc2ccc(Cl)cc2Cl)s1	4%	0%	20	-8%	16µM*	i
O=C(CCN1CCN(c2ccccc2)CC1)NNC(=O)c1cccc2ccccc12	1%	1%	-9	-2%	18µM*	i
CCCCc1c(-c2ccccc2F)ncn1CCc1ccccc1OC	/	/	/	/	15µM*	?
N#Cc1cc2c(=O)n3ccccc3nc2n(-c2ccc(Cl)cc2)c1=O	0.52µM*	i	-1	?	i	i
CCCCNC(=O)CSc1nc2ccccc2nc1Cc1ccccc1	/	/	/	/	i	i
CCOCCCNC(=O)c1cc2c(=O)n(CC)c3ccccc3c2s1	23µM*	6%	-11	?	i	?
NC(=O)C1CCN(C(=O)Nc2ccccc2)CC1	1%	3%	/	2%	/	/
CCc1nn(CC(=O)NCc2ccc(C)cc2)c(=O)c2cc3occc3n12	/	/	/	/	i	i
C[C@H](CO)N1C[C@H](C)[C@@H](CN(C)C(=O)Nc2ccccc2)Oc2c(NS(=O)(=O)c3cn(C)cn3)cccc2C1=O	?	2%	0	0%	i	i
CCSc1nnc(NC(=O)CSc2nccn2-c2cccc(C)c2)s1	-9%	-5%	-10	3%	16µM*	i
Cc1ccc(NC(=O)C2CCN(S(=O)(=O)c3cccs3)CC2)cc1	-15%	-1%	-5	-24%[1.84 µM]	i	i
CCCCNc1sc(S(=O)(=O)CCC)nc1S(=O)(=O)c1ccc(C)cc1	/	/	/	/	i	i
CCOc1cc(S(=O)(=O)NCCc2c(C)[nH]c3ccc(C)cc23)ccc1F	/	/	/	/	i	i
Nc1nc(=S)[nH]c2c1C1(CCCC1)Cc1ccccc1-2	13%	-1%	50	1%	i	?
COc1cc2ncnc(N3CCN(C(=O)Nc4ccc(Oc5ccccc5)cc4)CC3)c2cc1OC	/	/	/	/	i	i
Cc1cccc(NC(=O)CN2C(=O)S/C(=C\c3ccc(-c4cccc(C(=O)O)c4C)o3)C2=O)c1	23µM*	84%	0	?	i	i
COc1ccc(N2CCN(c3csc4ccccc4c3=O)CC2)cc1	/	/	/	/	i	i
CCOc1ccc(NC(=O)c2cc(=O)c3ccc(C)c(C)c3o2)cc1	/	/	/	/	i	i
